# ELG1 repair inh: blocks ELG1-dependent DNA repair in HEK293T cells. 330,000 compounds, 2.3% hits. AID 504467. Potency, µM (highest dose often 46.1 µM), without a hit: top-dose activity change, negative = inhibition, most hits filed as inhibitors. HEK293T ELG1-luciferase reporter, luminescence, 16 h; DNA damage induced by 5-fluorouridine; note: % is set by controls: 0 for no effect and ±100 for the full control effect; nearly all actives have a fitted effect of over 55% in size
#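 HEK293T cells expressing luciferase-tagged ELG1 (2,000/well) received 5-Fluorouridine plus compound or DMSO for 16 hr at 37 °C. Luciferase was read by ONE-Glo luminescence after 30 min at room temperature.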
# KB-V1 cytotox: kills drug-selected multidrug resistant KB-V1 cells. Potency, µM (series often up to 46.1 µM), most hits filed as cytotoxic. KB-V1 MDR cells viability, CellTiter-Glo, 72 h. 400,000 compounds, 3.4% hits; note: % is set by controls: 0 for no effect and ±100 for the full control effect; nearly all actives have a fitted effect of over 60% in size
#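 Cells of the MDR subline KB-V1 are plated, dosed with compound at multiple concentrations, and incubated 72 h at 37 degrees C; CellTiter-Glo is then added and luminescence read after 10 min.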
# MCF10A rereplic: induces DNA re-replication in MCF 10a normal breast cells; MCF 10A DNA re-replication, Hoechst nuclear intensity, 48 h; Potency, µM (titrated, usually from 46.1 µM), without a hit: top-dose activity, positive = re-replication, most hits filed as activators; 350,000 compounds, 2.9% hits; note: % of control where 0% means no effect; nearly all actives have a fitted effect of over 50% in size
# SW480 rerep: induces DNA re-replication in SW480 colon adenocarcinoma cells. SW480 DNA re-replication, Hoechst DNA content imaging, 48 h. AID 624297. 340,000 compounds, 1.8% hits. Potency, µM (series often up to 46.1 µM), without a hit: at the highest dose re-replication activation, actives largely listed as activators; note: % of control where 0% means no effect; nearly all actives have a fitted effect of over 55% in size
#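 Image-based read-out: total Hoechst fluorescence of nuclei (405 nm excitation, 500-530 nm emission), with hits raising the fraction of high-intensity nuclei. SW480 colon cells incubated 48 hr with compounds at 37 C.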
# KB-3-1 tox: KB-3-1 parental cell cytotoxicity; KB-3-1 viability, CellTiter-Glo ATP luminescence, 72 h; Potency, µM (series often up to 46.1 µM), hits mostly cytotoxic; 400,000 compounds, 1.4% hits; AID 1347075; note: % is set by controls: 0 for no effect and ±100 for the full control effect; nearly all actives have a fitted effect of over 60% in size
#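 Screening of KB-3-1 cells (DMEM, 10% FBS, phenol-red free) ran from lowest to highest compound concentration; after 72 h at 37 °C viability was read luminescently and curves fitted.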
# * hit, by the source's call; i = inactive; ? = inconclusive; nt = no result given. An excerpt weighted towards active compounds, which were near 8.1% of everything screened. Calls come from the whole dose curve; as a rule, active = well fitted curve in the direction sought with a large enough effect; inconclusive = small, poorly fitted or top-dose-only effect, or another doubt; inactive = no such curve, though single readings can be large; an effect the other way counts as inactive or inconclusive. Potency is the fitted concentration of half-maximal effect.
SMILES,ELG1 repair inh,KB-V1 cytotox,MCF10A rereplic,SW480 rerep,KB-3-1 tox
COc1ccc(C2=NN(C(=O)c3ccncc3)C(c3ccccc3O)C2)cc1 (stereo not given),-5%,i,8%,-4%,i
CCOC(=O)c1cc(-c2ccncc2)nc2c1c(C)nn2-c1ccccn1,23µM*,?,?,16%,i
COc1ccccc1-c1c(C)nn2c(N)c(-c3ccc(Cl)cc3)cnc12,?,i,0%,0%,i
CCCC(=O)N(Cc1cc(=O)[nH]c2ccccc12)c1ccccc1C,4%,i,-8%,0%,?
Cc1cc(Nc2ccc(Cl)cc2)n(-c2cccc(Cl)c2)n1,2%,?,26µM*,?,?
COc1ccc(-c2csc(NC(=O)c3ccccc3NS(=O)(=O)c3ccc(F)c(F)c3)n2)cc1,?,4.1µM*,13µM*,?,5.2µM*
O=c1c2ccccc2nc2n1CCc1ccc(Br)cc1-2,nt,i,nt,nt,i
Oc1ccc(Br)cc1-c1cc(-c2ccccc2Cl)[nH]n1,?,?,25%,5.2µM*,?
COc1ccccc1N(C)S(=O)(=O)c1ccc(C(=O)N2CCCc3ccccc32)cc1,15µM*,i,?,18%,i
c1ccc2c(c1)sc[n+]2CCC1CCCCC1,nt,i,nt,nt,i
COc1ccc(S(=O)(=O)N(C)CC(=O)Nc2ccccc2C(F)(F)F)cc1Cl,-20%,15µM*,-10%,-1%,i
COC(=O)/C(N=Nc1cccc(C(F)(F)F)c1)=C(\C)O,4%,5.8µM*,3%,1%,?
CCNC(=O)/C(C#N)=C/c1c(N2CCN(c3ccc(OC)cc3)CC2)nc2c(C)cccn2c1=O,23µM*,i,15%,?,i
CCNC(=S)N=Nc1c(O)[nH]c2ccc(C(C)C)cc12,?,3.7µM*,18%,-2%,i
CCOC(=O)/C=C(C)\C=C\c1c[nH]c2ccccc12,-9%,i,2%,-3%,i
Cc1c(CC(=O)NCc2ccccc2Cl)c(=O)oc2cc(O)ccc12,nt,i,nt,nt,i
CCN(CC)c1nc2c(c(=O)[nH]c(=O)n2C)n1Cc1ccccc1Cl,-4%,?,-1%,-18%,i
COc1cccc(C(=O)Nc2c(C(=O)c3ccc(F)cc3)oc3ccccc23)c1,nt,i,nt,nt,i
Cc1ccc(NC(=O)c2cc3ccccc3o2)cc1Cl,?,?,13%,-89%,?
CCN(c1cccc(C)c1)S(=O)(=O)c1cc(CN2C(=O)c3cccnc3C2=O)ccc1OC,17%,?,-4%,?,i
O=[n+]1ccn([O-])c2ccccc21,nt,nt,-1%,-4%,nt
CC(C)CNC(=O)c1c(N)n(/N=C/c2ccccn2)c2nc3ccccc3nc12,?,i,18µM*,?,i
CC(=O)N1c2ccc(S(=O)(=O)NCCC(=O)Nc3ccc(C)cc3Br)cc2CC1C (stereo not given),nt,i,nt,nt,i
O=c1[nH]c(CN2CCN(S(=O)(=O)/C=C/c3ccccc3)CC2)nc2ccccc12,2%,i,28%,2%,i
O=C(Nc1cccc(Cl)c1)OCCOCCOC(=O)Nc1cccc(Cl)c1,nt,i,21µM*,2%,?
SMILES,ELG1 repair inh,KB-V1 cytotox,MCF10A rereplic,SW480 rerep,KB-3-1 tox
O=[N+]([O-])c1ccc(NN=Cc2ccccc2O)nc1,nt,i,?,2.6µM*,i
CCOc1cccc(CNc2nnnn2C)c1,1%,i,9%,-4%,i
COc1ccc(N(CC(=O)Nc2ccc3c(c2)OCCO3)S(=O)(=O)c2c(C)noc2C)cc1,-11%,2.9µM*,?,18%,?
CC(C)CCNS(=O)(=O)c1cc2c3c(c1)CCN3C(=O)CC2,?,i,1%,-2%,i
COc1ccc(CCNC(=O)c2cc3c(=O)n4cccc(C)c4nc3n(CCCN3CCOCC3)c2=N)cc1,-5%,i,?,2.6µM*,i
Oc1c(Br)cc(Br)cc1C=Nc1ccc2c(c1)OCCO2,?,i,-1%,-6%,i
Cc1cc2c(N=O)c(NO)ccc2[nH]1,-14%,4.1µM*,?,4.1µM*,?
COc1ccc(CNCCC(c2ccc3c(c2)OCO3)c2ccccc2OC)cc1 (stereo not given),nt,?,nt,nt,i
Cc1ccccc1NC(=O)CN1C(=O)S/C(=C\c2ccc(-c3cccc(C(=O)O)c3C)o2)C1=O,0%,i,4%,15%,i
CCOc1ccc(-n2c(C)cc(/C=C3/C(=N)N4C(=NC3=O)SN=C4S(C)(=O)=O)c2C)cc1,-2%,i,15µM*,13%,i
CN1CCN(c2nc3c(c(=O)[nH]c(=O)n3C)n2CCCSc2nnnn2-c2ccccc2)CC1,5%,i,1%,5%,i
COc1cccc(C2CC(=O)Nc3cc4c(cc32)OCO4)c1OC(C)C (stereo not given),nt,i,nt,nt,i
O=C(CSc1nc2ccccc2[nH]1)c1ccc2c(c1)OCO2,?,18µM*,-1%,7%,i
Cc1cc2cc(CCNC(=O)c3cccc([N+](=O)[O-])c3)c(=O)[nH]c2cc1C,23µM*,?,?,1%,?
O=C(NCCN1CCN(c2cccc(Cl)c2)CC1)c1ccc(CSc2nc3ccncc3[nH]2)cc1,?,i,18µM*,16%,?
N#C/C(=C\c1cn(Cc2ccccc2)c2ccccc12)C(=O)NCc1ccco1,7%,i,21µM*,?,i
COc1ccc(OCc2ccc(-c3nc(C#N)c(N4CCN(c5cccc(Cl)c5)CC4)o3)o2)cc1,nt,i,nt,nt,i
O=C(COC(=O)CSc1ccc(F)cc1)NC1CCCCCC1,13%,i,14%,-23%,i
COc1ccc(S(=O)(=O)NC(=O)C2(C)CCN2C(=O)CCC2CCCC2)cc1OC (stereo not given),nt,i,nt,nt,i
CCc1ccc(OCC(=O)Nc2ccc(S(=O)(=O)N3CCCC3)cc2)c(Br)c1,3%,i,13%,1%,i
Cc1ccc(Cn2nnc3c(=O)[nH]c(C4CCN(S(=O)(=O)c5ccccc5)CC4)nc32)cc1,1%,i,15%,18%,i
Cc1ccc(C(=O)n2c3ccccc3c3ccccc32)cc1,10%,8.2µM*,?,21µM*,10µM*
COc1ccc(C(C#N)=C2C=CC(=NO)C=C2)cc1,-16%,?,23µM*,?,?
Cc1ccc(NC(=S)NC(NC(=O)c2ccccc2)C(Cl)(Cl)Cl)c(C)c1 (stereo not given),?,16µM*,?,4%,?
COc1cc(/C=N/Nc2ccc(S(N)(=O)=O)cc2[N+](=O)[O-])cc(OC)c1O,9.2µM*,i,-1%,-21%,i
CC(C)(C)c1ccc(OCCC(=O)NNC(=O)c2ccncc2)cc1,15%,i,10%,4%,i

# From PubChem
